This passage reports inhibition results from PubChem BioAssay.

The structures appear in SMILES notation. Active and inactive are the calls of the source. How the calls were made is not given here.

Chain of Pantothenate synthetase (Mycobacterium tuberculosis (strain ATCC 25618 / H37Rv)) (P9WIL5 whole entry, looked up): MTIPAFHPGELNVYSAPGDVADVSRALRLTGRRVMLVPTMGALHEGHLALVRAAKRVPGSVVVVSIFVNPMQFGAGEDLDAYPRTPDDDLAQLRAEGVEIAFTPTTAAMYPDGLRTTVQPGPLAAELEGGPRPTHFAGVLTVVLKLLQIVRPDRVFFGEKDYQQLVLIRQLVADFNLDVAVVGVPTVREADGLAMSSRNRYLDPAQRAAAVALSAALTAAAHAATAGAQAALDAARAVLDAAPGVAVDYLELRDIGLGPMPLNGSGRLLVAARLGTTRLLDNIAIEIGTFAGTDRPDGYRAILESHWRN

This assay has as its target Pantothenate synthetase (Mycobacterium tuberculosis (strain ATCC 25618 / H37Rv)) (UniProt P9WIL5). The experiment in a line: Recombinant Mtb pantothenate synthetase (PanC) inhibitors, coupled enzyme, confirmatory (AID 375).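 Further: 0% = full reaction with vehicle and 100% = no enzyme background.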 As to conditions: coupled enzyme assay; at 10 µM, active compounds read high.
As to `O=C1NC2c3ccccc3C(=O)N2c2c1cnn2-c1ccccc1` (stereo not given), the inhibition was 1% (inactive).
On to `Cc1nn(C)cc1C1C2=C(CC(C)(C)CC2=O)OC2=C1C(=O)CC(C)(C)C2`, for which the inhibition was 0% (inactive).
The result for `C(=C\c1ccccc1)/CSc1nnc(-c2ccccn2)n1Cc1ccco1` reads 5% (inactive).
With `Cc1nc(C)c2c(c1C(F)(F)F)-c1ccccc1C2(F)F`, the inhibition was 0% (inactive).
The result for `CCOC(=O)CSc1nnc(NC(=O)c2cccc(S(=O)(=O)N3CCCCC3)c2)s1` reads 5% (inactive).
The result for `COc1ccc(S(=O)(=O)N2CCN(S(=O)(=O)c3ccc4c(c3)OCCO4)CC2)cc1C` reads 0% (inactive); that for `Cc1cc(C)nc(N2CCC(C(=O)NCc3cccc(C(F)(F)F)c3)CC2)n1`, 3% (inactive); that for `Cc1cc(NC(=O)Cn2cnc3c(cnn3C(C)(C)C)c2=O)no1`, 3% (inactive).
Next, `O=C(c1ccc(Cl)c(F)c1F)N1CCCC1`: 3% (inactive).
For `CSc1nnc(-c2ccccc2)n1C`, the inhibition was 7% (inactive).
Next, `O=C(CSc1nc2ccccc2c(=O)n1CCC(=O)N1CCCCC1)NCc1ccccc1`: 0% (inactive); `c1cc2c(cc1Cn1cnnn1)OCO2`: 0% (inactive); `Cc1nc(C)c(C(=O)C2=C(O)C(=O)N(CCN3CCOCC3)C2c2cccnc2)s1` (stereo not given): 13% (inactive).
Next, `COc1ccc(NC(=O)CSc2nnc(Cc3cccn3C)n2-c2ccc(F)cc2)cc1OC`: 0% (inactive); `CCc1cccc2c(=O)c(C(=O)NCCN3CCOCC3)c[nH]c12`: 10% (inactive).
Next, `COc1cc2c(=O)nc3n(c2cc1OC)C(c1ccccc1)N=C(N)N3` (stereo not given): 0% (inactive); `O=C(C1CC1)N1CCC(c2nc(-c3ccc(S(=O)(=O)NCC4CCCO4)cc3)no2)CC1` (stereo not given): 0% (inactive); `CSc1n[nH]c(NCc2ccccc2)n1`: 6% (inactive).
Take `COC(=O)C1(C(F)(F)F)N=C2Sc3ccccc3N2C(N2CCOCC2)=N1` (stereo not given): the inhibition was 0% (inactive).
Next, `COC(=O)c1[nH]c2ccccc2c1NC(=O)CN1CCC(C(N)=O)(N2CCCCC2)CC1`: 0% (inactive); `CCOc1cc(C2NC(=O)NC(O)(C(F)(F)F)C2C(=O)c2ccccc2)ccc1OC` (stereo not given): 3% (inactive); `CCOc1ccccc1C(=O)NCCCn1ccnc1`: 14% (inactive).
Next, `CC1CCN(C(=O)Cn2cc3c(n2)CCCC3)CC1`: 0% (inactive); `C1CNCCNCCNCCN1`: 0% (inactive).
The result for `COc1ccc(OCCCC(=O)Nc2ccc3c(c2)OCCO3)cc1` reads 4% (inactive); that for `CCN(Cc1cc2ccccc2[nH]c1=O)S(=O)(=O)c1ccccc1`, 0% (inactive); that for `OCCn1c(-c2ccc3c(c2)OCO3)csc1=Nc1ccccc1`, 1% (inactive).
As for `O=C1CCCCCN1CSc1nc2ccccc2s1`, the inhibition is 0% (inactive).
The result for `CCn1cc(C(=O)NCCN(C)CCc2ccccc2)c(=O)c2cc(S(=O)(=O)N(C)C)ccc21` reads 4% (inactive).
As to `CCCCn1c(=O)[nH]c(=O)c2c1nc(-c1ccncc1)n2CCOC`, the inhibition was 1% (inactive).
Next, `CC(=O)c1cccc(N(CC(=O)N2CCCC2)S(C)(=O)=O)c1`: 0% (inactive); `CC(C)Cn1c(N)c(C(=O)NCCN2CCOCC2)c2nc3ccccc3nc21`: 0% (inactive).
The result for `COc1cccc(/C(O)=C2/C(=O)C(=O)N(CCN3CCOCC3)C2c2cccnc2)c1` (stereo not given) reads 1% (inactive); that for `COc1cc2c(cc1NCc1ccccn1)oc1ccccc12`, 0% (inactive).
The result for `Brc1ccc(-c2csc(/N=C/N3CCOCC3)n2)cc1` reads 3% (inactive); that for `CCOC(=O)c1sc2nc(NC(=O)COc3ccccc3)sc2c1C`, 0% (inactive); that for `C=CCNc1oc(-c2cccc3ccccc23)nc1C#N`, 0% (inactive).
With `COc1ccccc1-c1nc(C(F)(F)F)c(OC)o1`, the inhibition was 0% (inactive).
Next, `CC1CCCC(N2CCN(C(=O)c3ccc(F)cc3)CC2)C1` (stereo not given): 0% (inactive); `CCn1cc(C(=O)NCC2CCCO2)c(=O)c2cc(S(=O)(=O)N(C)C)ccc21` (stereo not given): 0% (inactive).
